Screens: PubChem, The Scripps Research Institute Molecular Screening Center
Compounds with a hit are over-represented: about 4.1% of the library has one in this group of screens.
hcDAF12 agonist: activators of H. contortus DAF-12 nuclear receptor | HEK293 hcDAF-12 lit1-tk-luc reporter, luminescence; 0% DMSO, 100% Δ7-dafachronic acid | activation, % at 6.8 µM | 370,000 compounds, 1.4% hits;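 active means activation above the mean of all tested compounds plus 3 SD, cut at about 5.5% in these data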
hgDAF12 agonist: hgDAF-12 agonism, primary luciferase screen; HEK293 GAL4-hgDAF12 UAS-luciferase reporter, agonist luminescence; normalized to butyrate control; 370,000 compounds, 1.8% hits; activation, % at 6.8 µM;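 active means activation above a cutoff set at the mean of all screened compounds plus 3 SD, cut at about 10% in these data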
DAX1 inh-1: inhibits human nuclear receptor DAX1. inhibition, % at 6.75 µM. 340,000 compounds, 0.99% hits. P51843. AID 504766. HEK293 Gal4-DAX1 luciferase reporter, luminescence;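 active means inhibition above the mean over all tested compounds plus 3 SD, cut at about 4.2% in these data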;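 further: inhibition shows as a rise in luminescence from relieved DAX1 repression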
Target sequence (P51843 207-470 limits assumed): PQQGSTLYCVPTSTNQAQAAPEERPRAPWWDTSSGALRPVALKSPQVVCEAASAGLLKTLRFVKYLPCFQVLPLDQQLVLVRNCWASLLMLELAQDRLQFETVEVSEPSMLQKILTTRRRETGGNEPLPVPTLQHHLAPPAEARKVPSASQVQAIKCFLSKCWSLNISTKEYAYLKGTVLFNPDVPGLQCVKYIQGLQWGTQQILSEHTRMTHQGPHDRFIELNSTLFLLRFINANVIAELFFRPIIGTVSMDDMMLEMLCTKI
DAX1 inh-2: DAX1 (NR0B1) inhibition, primary screen; AID 652010; inhibition, % at 6.8 µM; HEK293T StAR-luciferase reporter, SF-1/DAX-1 repression relief; 370,000 compounds, 1.1% hits;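 active means inhibition above the mean over all tested compounds plus 3 SD, cut at about 3.6% in these data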;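 further: higher inhibition means more luminescence from relief of DAX-1 repression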
ssDAF12 agonist: S. stercoralis DAF-12 activation, primary screen; HEK293 ssDAF-12/GRIP1 lit1-tk-luc reporter, luminescence; % of 3 µM dafachronic acid response; activation, % at 6.8 µM; 370,000 compounds, 1% hits;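 active means activation above the mean over all tested compounds plus 3 SD, cut at about 0.9% in these data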
hgDAF12 conf: hgDAF-12 agonism, confirmation assay. shares compounds with hgDAF12 agonist. HEK293 GAL4-hgDAF12 luciferase reporter, agonist mode; percent of butyrate response. activation, % at 6.8 µM. 3,300 compounds, 80% hits;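 active means mean activation over triplicate wells above the hit cutoff derived from the earlier primary screen, cut at about 11% in these data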
LXR ag 2: LXR-beta agonism as DAF-12 counter-screen; shares compounds with hgDAF12 agonist; 3,300 tested, under 10 active; activation, % at 6.8 µM; HEK293 Gal4-LXR luciferase reporter, 24 h;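 active means mean activation of the triplicate above a set limit carried over from the primary screen, none filed active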
A number is an active result; - = inactive; . = no result shown.

SMILES	hcDAF12 agonist	hgDAF12 agonist	DAX1 inh-1	DAX1 inh-2	ssDAF12 agonist	hgDAF12 conf	LXR ag 2
Cc1ccccc1C(=O)NC(=S)Nc1ccccc1N1CCCC1	-	-	-	-	-	.	.
CC(C)c1ccc(C2OCCCO2)cc1	-	-	-	-	-	.	.
O=C(c1ccccc1)c1ccc(N2CCOCC2)c(F)c1	-	16	-	-	-	14	-
Cc1nc2sc(-c3ccccc3)nn2c(=O)c1Br	-	16	-	-	-	17	-
Clc1ccc(-n2cc(COCc3ccccc3)nn2)cc1	-	21	-	3.8	-	11	-
CC(=O)Nc1cccc(-c2cn3ccc(C)cc3n2)c1	-	14	-	3.9	-	12	-
O=C(Nc1ccccc1)c1ccc2c(c1)OCCO2	5.8	13	-	-	-	13	-
COc1cccc(OC[C@@H](O)CN2CCC(C(O)(c3ccccc3)c3ccccc3)CC2)c1	-	-	.	-	-	.	.
O=C(O)c1cccc(N/N=C/C2=C(Cl)c3cc(Cl)ccc3SC2)c1	-	16	-	-	1.4	19	-
COC(=O)[C@]12CCCCC=C1N(Cc1ccc(OC)cc1)C(=O)[C@@H]2CC(=O)N1CCCC1	-	-	.	-	-	.	.
COc1ccc(-n2cnc3ccccc32)cc1	-	-	-	-	-	.	.
CC(C)(C)c1ccc(/C=C/C(=O)Nc2cccnc2)cc1	-	16	-	-	-	14	-
COc1ccc(Cn2c(/C=C/c3ccccc3)nc3ccccc32)cc1	6.4	18	-	3.8	-	20	-
COc1ccc(N2C(=O)CCC2=O)c(OC)c1	-	13	-	-	-	-	-
CCCN(CCC)CC(O)Cn1cc(/C=C/C(=O)c2cccs2)c2ccccc21 (stereo not given)	-	27	-	-	-	-	-
Cc1cnc(NC(=O)c2cncc(Br)c2)s1	-	19	-	-	-	16	-
COc1ccc(C2c3[nH]c4ccccc4c3C[C@H]3C(=O)N(c4ccccc4C(=O)N4CCC[C@@H]4C(=O)O)C(=O)N23)cc1 (stereo not given in full)	-	-	-	-	-	.	.
O=C(Nc1cccc(Cl)c1)c1ccc2c(c1)OCCO2	6.5	21	-	-	-	18	-
Brc1ccc(CN2CCN(c3ncc(Cc4ccccc4)cn3)CC2)cc1	-	-	.	-	-	.	.
COc1ccc(-c2nc(CCl)cs2)cc1OC	-	-	-	-	-	.	.
C/C(=N\NC(=O)c1nnn(-c2nonc2N)c1CN(C)c1ccccc1)c1cccnc1	-	13	-	-	-	-	-
COc1ccc(CNC(=O)COc2cc3c(c4oc(=O)cc(C)c24)CCC(C)(C)O3)cc1	-	-	-	-	-	.	.
O=C(NNC(=S)Nc1ccc(Br)cc1)c1cccnc1	-	-	-	-	-	.	.
COC(=O)[C@]12C[C@H](CC(=O)NCCCN3CCCC3=O)C(=O)N(Cc3ccco3)C1=C[C@H](C1CCCC1)O[C@@H]2C	-	-	.	-	-	.	.
Cc1cc(O)cc(=O)n1-c1cccc([N+](=O)[O-])c1	-	-	.	-	-	.	.
SMILES	hcDAF12 agonist	hgDAF12 agonist	DAX1 inh-1	DAX1 inh-2	ssDAF12 agonist	hgDAF12 conf	LXR ag 2
O=C(Nc1ccc(SC(F)F)cc1)c1ccccc1F	-	16	6.2	3.9	-	15	-
Clc1ccc(COn2nnc3ccccc32)c(Cl)c1	-	14	4.5	4.0	-	18	-
Cc1csc(NC(=O)Nc2cccc(Cl)c2)n1	-	17	-	-	-	14	-
CCCn1c(=NC(=O)c2ccco2)c(C(=O)OCC)cc2c(=O)n3ccccc3nc21	-	13	-	-	-	-	-
C(=C\c1ccccc1)/C=N/Nc1nc2ccccc2[nH]1	-	15	-	-	-	17	-
Cc1csc(SCC(=O)NC(=O)c2ccccc2)n1	-	-	-	-	-	.	.
CCc1ccc(OCc2ccc(C(=O)OC)o2)cc1	-	17	-	-	-	14	-
CCCc1ccc(-c2cc(NC(=O)CSc3nnc(N)s3)n(-c3ccccc3)n2)cc1	-	14	-	4.1	-	19	-
Cc1ccccc1/C=N\NC(=O)c1csnn1	-	14	-	-	-	-	-
O=C(CNS(=O)(=O)c1ccccc1)N1CCN(c2ccccn2)CC1	-	-	.	-	-	.	.
